Experimental data taken from the supplement of paper PMC10681739.

Target: RUNX1 (UniProt Q01196)
Assay: RUNX1 binding intensity (PBM fluorescence) in presence of ETS1, normalised to RUNX1-only experiment (arbitrary fluorescence units); higher = stronger binding
Settings: RUNX1 concentration 2 nM; ETS1 concentration 25 nM
Description: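 Cooperative gcPBM on 36-bp genomic probes with neighbouring ETS1 and RUNX1 sites. Recombinant human RUNX1 (2 nM) was incubated alone or with ETS1 (25 nM) and detected with anti-RUNX1 antibody plus Alexa488 secondary. Values are medians over 4 replicate spots; the RUNX1+ETS1 data were normalised to the RUNX1-only data. The probes sit in constant array flanks that are not printed.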
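Also: Full-length recombinant human ETS1 or RUNX1 bound to double-stranded 36-bp genomic probes on microarrays, detected by protein-specific primary antibody and Alexa488 secondary, spot fluorescence as median of four replicate spots.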

RUNX1, sequence (Q01196 whole entry): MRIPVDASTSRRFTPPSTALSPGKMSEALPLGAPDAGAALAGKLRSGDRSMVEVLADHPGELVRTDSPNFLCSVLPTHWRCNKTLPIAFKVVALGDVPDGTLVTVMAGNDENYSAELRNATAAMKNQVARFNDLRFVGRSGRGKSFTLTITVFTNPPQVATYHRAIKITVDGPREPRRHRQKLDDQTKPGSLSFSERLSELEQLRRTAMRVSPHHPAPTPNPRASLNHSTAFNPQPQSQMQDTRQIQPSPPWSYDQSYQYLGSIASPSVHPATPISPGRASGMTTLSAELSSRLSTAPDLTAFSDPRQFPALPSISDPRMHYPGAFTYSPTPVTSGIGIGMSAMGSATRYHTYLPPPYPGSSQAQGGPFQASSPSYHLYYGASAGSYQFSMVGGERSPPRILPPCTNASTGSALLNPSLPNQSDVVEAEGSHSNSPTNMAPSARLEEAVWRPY

Sequence	RUNX1 binding intensity
CATCCAGGACGGAAACAGCATCCCCACCGCGGGAGC	1080
TCTCCTTTCAGGAAGCTGCACCCAAACCACCCTCAG	949
CCCACTCCACTTCCGCCACCGCCGCAGCCGCCGCTG	5930
ACAGGAAGTGTCTCTATAGAAACCAAACCACAGAAA	949
AGGCTTCCTGTTTTATCTCGTGTGTGTGGTGCACCA	2120
CAGTGGCAGGAAGAGGTCAGAAACCACTCGTGGTGG	1100
AAAGCAAACAGGAAGTGCTGTGGTAACAAGGCCCCA	1820
TGGGGCTCTTCCTGCTTATGTGACCACAGCACCTTG	1760
ACAGATAGTGATATCCTGTGGTCAATTCCCTCCCCT	2280
CGAGCTCGGTGTTCCGCTTTTTGTGGGCCGGGTGGG	903
TACCCAGAAAGGAAGTGGAACCTGCGGTGAGGCCCC	1950
TCCCCTTTCCGGGAAGGGTTGGGGATCTGACCACGT	1320
AGGTACCAGGCCCGGAAACCACGGAAAGGGGAACTT	1100
CTGCTAGCGGAAGCAGCCAAGCCCACAGGCTCCAGG	1040
GGCTCGGCAAACATCCGGCTCCGCGGTGGAACGGGA	1580
TCACATCCTGTAATGGTTTGCGCATACCACAGTTCT	1740
AACAAACCGGATGGGGTTGCCACCCGCAATCTTGTC	2140
TCCCCGGCAGCTTCCTCGCCCCGACCGCAGTGTTCC	1570
GACCAGGAAACGGGGCGTGGCGGCCGCCGTGGTTAC	857
CCATCCAGGAAGCTTATGGTGCGACCGCAGTGTGCC	1160

Sequence	RUNX1 binding intensity
AACAAACCGGATGGGGTTCCCACCCGCAATCTTGTC	1970
GTAGAGACAGGAAATTATGTTGGTTTTCTTGCAGAA	1310
CTGCTGCTTTTAGGATGTGGTTTTATTATTGTCGGG	1340
AACACCACTTCCTACTGTGAAACCACACTGTATTTG	2980
AGAACCACTTCCTCTCAGTAAACCACAGAGACTGTA	5880
TGCTTCCCGTCCGTGTCGCGGCCCTGCGGTTGGCGG	3310
AGGACCGGAAGTGCCCGAGGGCGGCCGCAGAACGGT	1320
ATACTGAGTCATTTCCTGTGGTGTTATTGTGTTGTA	1570
GAGACTTTCGCTTCCGGCTGCCGCAGGCGCTTCGCT	1550
ACTGAAAACAGCACAGGATGTGGTCTGCCAGGTGCC	1440
GTTGGGCTTTGAGGATGTGGGTTCTAGAAGTTTACA	1050
CAAAAGTGCTTCCTCTCGAGGGGTTGTGGTTCTTAC	1070
CCATTCACGGGCTTCCGCGGTGTCCCCACCCCCTAA	1160
TTTCTCTTCCTGTTTCCACCCTGACCACAGCCAGCT	5140
GCGAGACGCGGAAGAGGCTTGCGGTTGACCAAAGAA	4310
TGAGCAAGTTCCTTCCTGTCTGTGGTCCAGGGTTTA	1510
CAGTGGCTAAGGATCCGGTGTTGCGGTGATACATGA	1280
CCTCCCGACCGGAAGCCCCGCCACAGAGCGGGTTGT	2420
GGAGCGCGCCGGAAACGCGCGGCTGCGGCCCGGGAG	1320
CCCCCTGAACATCCGGGGCCTTTTAACCGCCCACGG	1790
